Screens (PubChem BioAssay)
PAFAH1B3 FP inh: inhibitors of human PAFAH1B3; Q15102; recombinant PAFAH1B3, FP-rhodamine probe, fluorescence polarization; inhibition, % at 3.39 µM; hit rate 0.28% among 340,000;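 active means inhibition above the screen-wide average of all tested compounds plus 3 SD, cut at about 25% in these data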;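 further: 0% = enzyme with DMSO only and 100% = wells lacking PAFAH1B3 protein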
ZTA DNA inh: counter-screen for EBNA-1 inhibitors: inhibitors of Epstein-Barr virus ZTA; P03206; inhibition, % at 11 µM; ZTA-DNA binding, fluorescence polarization; hit rate 0.15% among 320,000; in the data active means inhibition above about 33%
Target sequence (P03206 whole entry, looked up): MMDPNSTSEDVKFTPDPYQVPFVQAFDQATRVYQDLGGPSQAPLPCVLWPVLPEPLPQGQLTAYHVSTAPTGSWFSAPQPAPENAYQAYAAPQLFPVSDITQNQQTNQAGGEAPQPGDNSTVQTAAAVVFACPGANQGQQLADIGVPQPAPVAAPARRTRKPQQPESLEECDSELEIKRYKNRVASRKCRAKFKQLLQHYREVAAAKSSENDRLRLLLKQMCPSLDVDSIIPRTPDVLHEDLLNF
rCAG RNA binder: r(CAG) repeat RNA binding. hit rate 1.3% among 370,000. AID 651821. inhibition, % at 3 µM. TO-PRO-1 dye displacement fluorescence;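 active means inhibition above the plate cutoff, the mean of all test compounds on that plate plus 3 SD, cut at about 35% in these data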;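 further: 0% = DMSO alone and 100% = 100 µM mitoxantrone as full dye displacement; higher means more dye released from RNA so lower well fluorescence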
PAFAH1B2 inh: PAFAH1B2 (human) inhibition; P68402; hit rate 1.2% among 340,000; recombinant PAFAH1B2, FP-rhodamine activity probe, fluorescence polarization; inhibition, % at 3.39 µM;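 active means inhibition above the mean of all tested compounds plus 3 SD, cut at about 24% in these data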;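 further: 0% = enzyme with DMSO and 100% = wells lacking PAFAH1B2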
Target sequence (P68402 whole entry, looked up): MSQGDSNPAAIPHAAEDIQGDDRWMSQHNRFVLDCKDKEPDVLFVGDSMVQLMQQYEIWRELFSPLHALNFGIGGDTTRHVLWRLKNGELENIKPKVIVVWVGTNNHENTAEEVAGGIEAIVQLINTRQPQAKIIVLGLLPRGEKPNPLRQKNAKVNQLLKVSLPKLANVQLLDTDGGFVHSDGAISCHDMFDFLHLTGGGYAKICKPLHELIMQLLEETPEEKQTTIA
PAFAH2 inh: PAFAH2 (human) inhibition. hit rate 0.99% among 340,000. recombinant PAFAH2, FP-rhodamine activity probe, fluorescence polarization. AID 492956. inhibition, % at 3.39 µM;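 active means inhibition above the mean over all tested compounds plus 3 SD, cut at about 30% in these data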;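 further: inhibitors block probe labeling of enzyme so polarization drops; 0% = enzyme with DMSO and 100% = wells lacking PAFAH2 protein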
EBNA-1 inh: blocks EBNA-1 binding to DNA. EBNA-1 DNA binding, fluorescence polarization. inhibition, % at 14.8 µM. hit rate 0.34% among 300,000. AID 1950; in the data active means inhibition above about 28%
* hit, by the source's call; . = not tested or not shown; + = active, no number. Only some compounds are listed: those with a hit (about 2.9% of all), similar ones and a draw of the others.

SMILES	PAFAH1B3 FP inh	ZTA DNA inh	rCAG RNA binder	PAFAH1B2 inh	PAFAH2 inh	EBNA-1 inh
CCS(=O)(=O)c1nn2c(N)c(/C=C3/C=CC(=O)C(OC)=C3)c(=O)nc2s1	-5.0	-7.2	5.2	10.9	3.5	-11.7
CCN(CC)C(=O)CC[C@H]1CC[C@]2(CCCN(Cc3cccc4ccccc34)C2)O1	.	.	-2.3	.	.	.
COc1cccc(C(O)c2nc(-c3cccc(C#N)c3)cs2)c1 (stereo unspecified)	.	.	0.7	.	.	.
COc1ccc(S[C@]2(C(=O)N3CCN(c4ncccn4)CC3)CC(=O)N(C(=O)CCc3ccccc3)[C@@H]2c2ccc(OC)cc2)cc1	.	.	9.6	.	.	.
S=c1[nH]cnc2sc(-c3ccccc3)cc12	-5.7	-6.6	8.4	45.9*	1.4	-0.1
N/C(=N\OC(=O)CCC1CCCC1)c1ccc(Cl)cc1	-6.5	8.1	-2.2	25.3*	9.8	-2.8
CCOc1cc(CNc2ccc(N(C)C)cc2)cc(Br)c1OCC(=O)NC(C)(C)C	7.0	+	1.1	5.5	9.9	+
O[C@H](COc1cccc(Br)c1)CN1CCC(C(O)(c2ccccc2)c2ccccc2)CC1	.	.	0.9	.	.	.
Oc1cccc(Nc2nc(O)c(/C=C3\C=Nc4ccccc43)s2)c1	-248.8	2.8	47.9*	15.2	-20.8	-11.0
O=c1cc(-c2ccccc2)nc(SCc2ccc(Cl)cc2)[nH]1	5.0	-5.2	1.2	24.3*	4.6	10.1
O=C(OCCOc1ccc(Br)cc1)c1ccc(Cl)nc1	8.8	-0.9	-1.3	26.1*	1.7	-5.2
CC(C)(C)c1ccc(/C=N/OCC(=O)NCc2ccccc2)cc1	-3.3	1.0	-7.7	23.0	4.7	6.6
CCOc1c(Br)cc(C(=O)OCC(=O)N2CCc3ccccc3C2)cc1OC	8.0	-7.6	2.2	5.4	12.7	.
O=C(N/N=C/c1ccncc1)C1CC1(c1ccccc1)c1ccccc1 (stereo unspecified)	-3.9	15.8	1.6	6.4	2.3	10.0
COCC(=O)N1C[C@H]2CON(C)[C@H]2C[C@H]1c1cccc(-c2ccccc2)c1	.	.	1.6	.	.	.
CCCc1cc(=O)oc2c3c(cc(OCC(=O)NCc4ccccn4)c12)OC(C)(C)CC3	8.2	6.6	-6.7	5.9	60.0*	5.4
COc1ccc(NS(=O)(=O)c2ccc(NC(C)=O)cc2)nn1	.	-0.9	2.2	.	.	-8.4
S=C1NCN(CCc2ccccc2)CN1Cc1ccccc1	2.4	-7.9	-5.1	25.7*	9.5	-18.3
Cc1nc(-c2cccc(S(=O)(=O)N3CCC(C)CC3)c2)cs1	0.9	8.7	7.1	30.2*	3.2	-8.8
Cc1ccc([N+](=O)[O-])c(-c2n[nH]c(=S)n2-c2cccc(Cl)c2)c1	9.8	-1.5	4.4	31.1*	4.6	6.6
CSc1nnc(N2C(=O)C(O)=C(C(=O)c3ccco3)C2c2ccccc2)s1 (stereo unspecified)	5.9	12.8	7.4	-6.8	7.9	12.0
CCCCCCCCN1C(=O)[C@@H](CC(=O)N2CCN(C(=O)OCC)CC2)C[C@@]2(C(=O)OC)C1=C[C@H](C(C)C)O[C@@H]2C1CC1	.	.	5.9	.	.	.
COc1cccc(/C=C2\SC(=S)N(c3cccnc3)C2=O)c1OC	3.9	6.8	2.4	2.4	8.4	3.9
COC(=O)[C@]12C=CCN1[C@H](c1ccc(Cl)cc1)c1c(c3ccccc3n1S(=O)(=O)c1ccc(C)cc1)C2	.	.	26.5	.	.	.
Nc1nnc(CC(=O)N/N=C/c2ccc([N+](=O)[O-])cc2)s1	8.8	4.3	8.5	5.9	5.7	0.6
SMILES	PAFAH1B3 FP inh	ZTA DNA inh	rCAG RNA binder	PAFAH1B2 inh	PAFAH2 inh	EBNA-1 inh
CC(C)CCN1C(=O)c2ccccc2C1c1nnnn1-c1ccc2c(c1)OCCO2 (stereo unspecified)	.	.	1.1	.	.	.
O=C1N/C(=N\S(=O)(=O)Cc2ccccc2)S/C1=C/c1cc([N+](=O)[O-])ccc1O	38.9*	19.4	71.5*	28.7*	12.3	9.9
Cc1cc(=O)n2[nH]c(-c3ccsc3-n3c(C)ccc3C)cc2n1	10.3	-0.3	26.5	8.9	39.7*	-0.7
CC(=O)c1ccc(NC(=O)COC(=O)c2c3c(nc4ccccc24)/C(=C\c2cccs2)CCC3)cc1	-60.3	17.7	14.0	-29.5	-42.0	43.5*
CC12CC3CC(C)(C1)CC(C(=O)NC1=NCCS1)(C3)C2	4.8	13.3	-2.1	27.8*	-1.7	8.3
N#CC1(NC(=O)COC(=O)Cc2c[nH]c3ccccc23)CCCCC1	.	.	4.6	.	.	.
CC(NC(=O)C1CCCC1)c1ccc(Br)cc1 (stereo unspecified)	3.4	7.9	-1.6	39.6*	2.7	10.4
Cc1cc(-c2nc(C)c(-c3nnc(SCC(=O)Nc4ccc(Cl)cc4)n3C)s2)no1	.	-9.4	4.0	.	.	-8.1
O=C1C=CC(=O)N1CCNc1ncc(C(F)(F)F)cc1Cl	11.3	.	0.5	8.1	-2.6	.
COC(=O)[C@]12C[C@H](CC(=O)N3CCCC3)C(=O)N(Cc3ccc(Cl)cc3Cl)C1=C[C@H](C1CCCC1)O[C@@H]2C	.	.	6.8	.	.	.
CCCCn1nc(NS(=O)(=O)c2cccc3nonc23)c2cc3cccc(C)c3nc21	12.0	16.9	74.3*	11.4	15.1	2.3
Cc1cccc(NC(=O)CCS(=O)(=O)c2ccccc2)c1C	.	.	3.3	.	.	.
COC[C@@H]1CCCN1c1cccc2c1S(=O)(=O)N1CC[C@@H](C1)O2	.	.	5.8	.	.	.
C[C@H]1COC(=O)[C@@H](Cc2ccc(F)cc2)CC/C=C/C[C@@H](CC(=O)N(CCO)Cc2ccccc2)C(=O)N1	4.0	.	-6.5	26.4*	1.5	.
CSc1ccc(C=NNc2ccc(S(=O)(=O)Nc3ccccc3C(=O)O)cc2[N+](=O)[O-])cc1	14.4	.	17.1	8.9	19.7	.
COc1ccc(CN2C(NC(=O)OCc3ccccc3)=NC3=CC(C)(C)n4c(=O)n(-c5ccccc5)c(=O)n4C32)c(OC)c1 (stereo unspecified)	.	.	19.5	.	.	.
COc1ccc(S(=O)(=O)Nc2ccc(S(=O)(=O)Nc3ccc(F)cc3)cc2)cc1C	-2.0	8.8	46.8*	7.3	3.0	5.0
Cc1cccc(NC(=O)CSc2ncnc3sc4c(c23)CCCC4)c1	.	.	5.9	.	.	.
CCN(CC)C(=O)CSc1nc2cc3c(cc2c(=O)n1CCCC(=O)NCc1ccc(OC)cc1)OCO3	1.9	-10.6	-1.3	-1.4	2.0	-11.5
O=C1N/C(=N/NC(=O)c2cccc3ccccc23)S/C1=C\c1ccccc1OCc1ccccc1	26.4*	.	26.7	14.4	10.0	.
CCC1Nc2ncnc(N3CCc4ccccc4C3)c2N(Cc2ccc(Cl)cc2)C1=O (stereo unspecified)	-6.7	.	8.3	26.3*	1.9	.
O=C(c1ccc(S(=O)(=O)Cc2ccccc2F)c([N+](=O)[O-])c1)N1CCCCCC1	9.3	2.5	-3.0	-5.2	9.4	1.7
